CHX counter: Cycloheximide Counterscreen for Small Molecule Inhibitors of Shiga Toxin | cell reporter, cycloheximide protein synthesis inhibition counterscreen | max response, % | 300,000 compounds, 12% hits | AID 2314, 2010; in the data active = max response mostly above about 13%, no sharp cut-off; inactive = mostly below about 14%; also: read at 38.3 µM for the half of the compounds with a filed dose; 0% is about no effect
SARS PLpro yeast: qHTS of Yeast-based Assay for SARS-CoV PLP; Potency, µM (highest dose often 32.9 µM), without a hit: top-dose activity, positive = growth rescue, most hits filed as activators; 330,000 compounds, 0.19% hits; S. cerevisiae expressing SARS-CoV PLpro, growth rescue; calls by dose curve; also: potency is read from the fitted curve at half-maximal effect; 0% is about no effect; nearly all actives have a fitted effect of over 55% in size
Pf growth 96h: Primary qHTS for delayed death inhibitors of the malarial parasite plastid, 96 hour incubation | P. falciparum luciferase reporter growth, 96 h | Potency, µM (series often up to 28.7 µM), inactives show at the top dose activity change, negative = inhibition, hits mostly inhibitors | 320,000 compounds, 6.9% hits | AID 504834, 2011; also: potency is read from the fitted curve at half-maximal effect; % is scaled to controls: 0 for no effect and ±100 for the full control effect
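P. falciparum expressing integrated firefly luciferase grown in erythrocytes (2% hematocrit, 0.05% parasitemia final) with compounds for 96 hours at 37 C, 5% CO2. Growth inhibition read as loss of luminescence after adding luciferase detection reagent.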
Shiga toxin inh: A qHTS for Small Molecule Inhibitors of Shiga Toxin. Vero cells, Shiga toxin protein synthesis inhibition reporter. inhibition, % at 38.7 µM. AID 2315, 2010. 290,000 compounds, 9.2% hits; in the data active = inhibition mostly above about 28%, no sharp cut-off; inactive = mostly below about 43%; also: 0% is about no effect
Pf growth 48h: Primary qHTS for delayed death inhibitors of the malarial parasite plastid, 48 hour incubation; P. falciparum luciferase growth in erythrocytes, 48 h; Potency, µM (highest dose often 28.7 µM), for the others: at the highest dose activity change, negative = inhibition, usual class: inhibitors; 310,000 compounds, 5.9% hits; also: potency is read from the fitted curve at half-maximal effect; % is scaled to controls: 0 for no effect and ±100 for the full control effect
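In quantitative HTS format, infected erythrocytes bearing luciferase-reporter parasites were treated for a single generation at 37 C. Luminescence after adding detection reagent served as the growth measure.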
AMA1 RON2 block: qHTS for Inhibitors of AMA1-RON; Towards Development of Antimalarial Drug Lead: Primary Screen. 360,000 compounds, 0.2% hits. Potency, µM (top dose mostly 58.2 µM), without a hit: at the highest dose activity change, negative = inhibition, most hits filed as inhibitors. Plasmodium falciparum AMA1 (3D7) - RON2 peptide interaction. AID 720542, 2013. AlphaScreen AMA1-biotinylated RON2 peptide binding;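 also: potency is read from the fitted curve at half-maximal effect; 0% = vehicle wells and -100% = peptide control; nearly all actives have a fitted effect of over 45% in size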
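AMA1 (3D7) with his tag at 25 nM final met compounds first, then biotinylated RON2 peptide at 25 nM; detection used donor plus acceptor beads, 10 µg/mL apiece, read by AlphaScreen after 30 min at room temperature.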
Starred values were filed as active, the others as inactive; [ ] = dose if it differs, or a comment. Sampled rows, rich in hits. Any-hit rate of the full collection: about 19%. Unless noted, calls follow the shape of the dose curve; as a rule, active = well fitted curve in the direction sought with a large enough effect; inconclusive = small, poorly fitted or top-dose-only effect, or another doubt; inactive = no such curve, though single readings can be large; an effect the other way counts as inactive or inconclusive.

Screening COc1nnc(-c2ccc(C(=O)N3C[C@@H]4C[C@H](C3)c3cccc(=O)n3C4)cc2)c2ccccc12 returned CHX counter 1.0, SARS PLpro yeast 0.0%, Pf growth 96h 2.62µM*, Shiga toxin inh 16.7, Pf growth 48h inconclusive and AMA1 RON2 block -4.8%.
Screening Cc1nc2ccc(NC(=S)NCCCO)cc2nc1C returned CHX counter 13.4, SARS PLpro yeast 1.0%, Pf growth 96h 46.7%, Shiga toxin inh 40.4, Pf growth 48h 47.0% and AMA1 RON2 block 36.0%.
Cc1ccc(N/N=C(\C#N)C(=N)N2CCOCC2)cc1 was read as CHX counter 56.2*, SARS PLpro yeast -20.8%, Pf growth 96h 150.7%, Shiga toxin inh active, Pf growth 48h 97.9% and AMA1 RON2 block -11.8%.
Cc1ccc(NC(=O)CNC2CCCCC2)cc1Cl was read as CHX counter 7.7, SARS PLpro yeast 2.3%, Pf growth 96h 0.738µM*, Shiga toxin inh 4.2, Pf growth 48h inconclusive and AMA1 RON2 block 13.7%.
`O=C(Nc1ccc(Br)cc1F)c1cccnc1` gave CHX counter 15.3, SARS PLpro yeast 0.0%, Pf growth 96h 102.3%, Shiga toxin inh 86.1*, Pf growth 48h 82.5% and AMA1 RON2 block -6.1%.
`Cc1c(C(=O)O)sc2nc3n(c(=O)c12)CCCCC3` gave CHX counter 1.0, Pf growth 96h -12.8%, Shiga toxin inh 29.2, Pf growth 48h 1.7% and AMA1 RON2 block 7.0%.
`COc1ccc(CCN2C(=O)C(Oc3ccccc3C)C2c2ccc3c(c2)OCO3)cc1OC` (stereo not drawn) gave CHX counter 1.3, SARS PLpro yeast 0.2%, Pf growth 96h 57.8%, Shiga toxin inh -6.1, Pf growth 48h 11.7µM* and AMA1 RON2 block -14.3%.
For COc1cccc(C(=O)Nc2ccc(F)cc2F)c1 the results were CHX counter 39.2*, SARS PLpro yeast 3.8%, Pf growth 96h 417.6%, Shiga toxin inh 59.1*, Pf growth 48h 353.2% and AMA1 RON2 block 11.9%.
For Cc1ccc(O)c(NC(=O)c2ccco2)c1 the results were CHX counter 35.6*, SARS PLpro yeast -11.4%, Shiga toxin inh 55.5*, Pf growth 48h 43.9% and AMA1 RON2 block -5.4%.
Screening CCOc1cccc(C(=O)Nc2cccc(C(C)=O)c2)c1 returned CHX counter 39.5*, SARS PLpro yeast -3.4%, Pf growth 96h 3.29µM*, Shiga toxin inh 68.3*, Pf growth 48h 119.9% and AMA1 RON2 block 12.0%.
Screening S=c1[nH]nc(-c2cccc(Cl)c2)n1CCN1CCCCC1 returned CHX counter 0.7, SARS PLpro yeast 2.7%, Pf growth 96h inconclusive, Shiga toxin inh -6.9, Pf growth 48h 12.5% and AMA1 RON2 block 28.2%.
For O=C(/C=C/c1ccc(Cl)cc1Cl)Nc1ccc(CN2CCOCC2)cc1 the results were CHX counter 2.4, SARS PLpro yeast 7.1%, Pf growth 96h inconclusive, Shiga toxin inh 2.1, Pf growth 48h inconclusive and AMA1 RON2 block -21.8%.
Screening Cn1cc(S(=O)(=O)N2CCOCC2)cc1C(=O)NCCc1ccccc1 returned CHX counter -2.7, SARS PLpro yeast -0.9%, Pf growth 96h 65.9%, Shiga toxin inh 9.0, Pf growth 48h -5.6% and AMA1 RON2 block 6.1%.
COC(=O)C(Cc1cnc(Cl)s1)(C(=O)OC)c1ccc([N+](=O)[O-])cc1 was read as CHX counter -4.7, SARS PLpro yeast -7.2%, Pf growth 96h inconclusive, Shiga toxin inh -44.6 and AMA1 RON2 block -6.2%.
For COc1ccc(/C=C2\Oc3cc(OCC(N)=O)ccc3C2=O)cc1OC the results were CHX counter -2.2, SARS PLpro yeast -2.8%, Pf growth 96h 15.7%, Shiga toxin inh 2.1, Pf growth 48h 6.1% and AMA1 RON2 block 1.4%.
`CCOc1ccc(C(c2c(C)n(C)n(-c3ccccc3)c2=O)c2c(C)n(C)n(-c3ccccc3)c2=O)c(O)c1` gave AMA1 RON2 block -17.1%.
Screening Nc1c(C(=O)c2ccc(Cl)cc2)oc2ccccc12 returned CHX counter 32.4*, SARS PLpro yeast -6.1%, Pf growth 96h 123.4%, Shiga toxin inh 64.9*, Pf growth 48h 49.7% and AMA1 RON2 block -2.7%.
C/C(=N\OC(=O)c1ccc(C)cc1)c1sc(C)nc1C was read as CHX counter 31.9*, SARS PLpro yeast -4.7%, Pf growth 96h 19.3%, Shiga toxin inh 32.9 and AMA1 RON2 block -7.7%.
Cc1ncoc1C(=O)Nc1ccc(Oc2ccccc2)cc1 was read as CHX counter 53.6*, SARS PLpro yeast -31.9%, Pf growth 96h -8.9%, Shiga toxin inh 153.3*, Pf growth 48h 120.9% and AMA1 RON2 block 2.8%.
Screening CCOc1ccc(/C=N/NC(=O)c2ccoc2C)cc1OC returned CHX counter 78.5*, SARS PLpro yeast 28.4%, Pf growth 96h inconclusive, Shiga toxin inh 76.7*, Pf growth 48h -14.2% and AMA1 RON2 block 27.7%.
Screening Cn1ccc(C(=O)Oc2ccc(C(=O)Nc3ccc(F)cc3F)cc2)n1 returned CHX counter 26.1*, SARS PLpro yeast -2.8%, Pf growth 96h 9.3%, Shiga toxin inh 53.0, Pf growth 48h inactive and AMA1 RON2 block -4.5%.
Screening COc1ccc(OC)c(NC(=O)COC(=O)Cn2nnc(-c3ccccc3)n2)c1 returned SARS PLpro yeast 7.5%, Pf growth 96h 4.6%, Pf growth 48h 14.6% and AMA1 RON2 block -12.6%.
`C[C@@H]1CN([C@@H](C)CO)C(=O)CCCn2nncc2CO[C@H]1CN(C)C(=O)C1CC1` gave AMA1 RON2 block -0.3%.
`Nc1ncc(Br)cc1S(=O)(=O)NCCC(=O)NCCc1ccccc1` gave CHX counter 26.9*, SARS PLpro yeast -4.2%, Pf growth 96h -14.9%, Shiga toxin inh 12.5, Pf growth 48h 4.8% and AMA1 RON2 block -4.9%.
Screening Cc1cc2nc(C3CCCCC3)c(CC(C)(C)C)n2c(C)c1Br returned AMA1 RON2 block -0.7%.
Cc1nc(N2CCN(S(=O)(=O)c3ccc(F)cc3)CC2)c2c(C)c(C)sc2n1 was read as CHX counter -1.8, SARS PLpro yeast -6.3%, Pf growth 96h 11.8%, Shiga toxin inh 41.0 and AMA1 RON2 block 0.8%.
Screening CCOc1ccccc1NC(=O)c1c(NC(=O)CNCc2ccco2)sc2c1CCC2 returned CHX counter -0.9, SARS PLpro yeast 0.4%, Pf growth 96h inconclusive, Shiga toxin inh -6.0 and Pf growth 48h inconclusive.
`CC(C)Oc1ccc(C(=O)Nc2ccc3c(c2)n(C)c(=O)n3C)cc1` gave CHX counter 23.5, Pf growth 96h 57.9%, Shiga toxin inh 47.4, Pf growth 48h 211.5% and AMA1 RON2 block 1.9%.
